Experimental data reported in ChEMBL document CHEMBL4513146, “CO-ADD screening of Karazin Kharkiv National University (Ukraine) compounds”.
Results with a measured potency or affinity are listed apart.

Tests used:
Klebsiella pneumoniae = conditions: Concentration 32 ug.mL-1;; ASSAY_TEST Inhibition of Bacterial Growth; detection method Absorption (OD600); MEDIA CAMHB; plate type 384well; NBS; CORNING #3640; time 18 hr
Candida albicans = conditions: Concentration 32 ug.mL-1; ASSAY_TEST Inhibition of Fungal Growth; detection method Absorption (OD530)
Cryptococcus neoformans = conditions: Concentration 32 ug.mL-1; ASSAY_TEST Inhibition of Fungal Growth; detection method Resazurin; Absorption (OD600-OD570); plate type 384well; NBS; CORNING #3640

| Structure (SMILES) | Inhibition (Klebsiella pneumoniae) | Inhibition (Candida albicans) | Inhibition (Cryptococcus neoformans) |
| --- | --- | --- | --- |
| CC(=O)c1cccc(NC(=O)CSc2nc3ccccc3n3c(C)nnc23)c1 | 2.18% | 5.91% | -6.11% |
| COc1ccc(-c2cc3c4nnc(SCC(=O)NCc5ccc(Cl)cc5)n4ccn3n2)cc1 | 6.35% | -0.75% | -28.86% |
| CCc1nnc2c(SCC(=O)Nc3ccc(C(=O)OC)cc3)nc3ccccc3n12 | 5.41% | 4.91% | -21.71% |
| CC(C)c1nnc2c(=O)n(CC(=O)Nc3ccc(Br)cc3F)c3ccccc3n12 | 12.63% | 1.97% | -15.71% |
| O=C(CSc1nnc2c3cc(-c4ccccc4)nn3ccn12)Nc1cccc(Br)c1 | 14.04% | 3.21% | -28.34% |
| COc1ccc(N2CCN(C(=O)Cn3nc4ccc(-c5ccccc5)nn4c3=O)CC2)cc1 | 3.53% | -1.43% | -4.25% |
| Cc1ccc(CNC(=O)CSc2nnc3c4cc(-c5ccc(F)cc5)nn4ccn23)cc1 | 11.62% | 2.7% | -29.65% |
| Cc1ccc(-c2ccc3nn(Cc4ccc(N5CCCC5=O)cc4)c(=O)n3n2)cc1 | 8.04% | 1.53% | -7.16% |
| O=C(CCc1nnc2c(N3CCCCC3)nc3ccccc3n12)NCc1ccccc1F | 14.62% | 1.76% | -9.32% |
| COc1ccc(-c2nc(CSc3nc4ccccc4n4c(C(C)C)nnc34)c(C)o2)cc1OC | -2.06% | 3.02% | -7.98% |
| O=C(CCc1nnc2c(N3CCCCC3)nc3ccccc3n12)NCc1ccc(F)cc1 | 6.52% | 8.78% | -23.71% |
| O=C(CSc1nnc2c3cc(-c4ccc(F)cc4)nn3ccn12)NCc1ccccc1 | 0.49% | 0.97% | -18.29% |
| COc1ccc(Cl)cc1NC(=O)CSc1nnc2c(=O)n(-c3ccccc3)ccn12 | 11.41% | 3.46% | -20.14% |
| O=c1n(Cc2nc(-c3ccc(F)cc3)no2)nc2ccc(-c3ccccc3)nn12 | 18.38% | -1.53% | -18.94% |
| C=Cc1ccc(CN(c2ccc(C(C)C)cc2)S(=O)(=O)c2cccn3cnnc23)cc1 | 14.46% | 3.5% | -17.09% |
| COC(=O)c1ccccc1NC(=O)Cn1nc2c3sc(N4CCCC4)nc3ncn2c1=O | 7.53% | 3.62% | -7.62% |
| Cc1ccc(NC(=O)c2ccc3nnc(SCC(=O)Nc4ccc(F)cc4)n3c2)cc1 | 0.72% | 4.31% | -5.93% |
| Cc1cc(C)c(NC(=O)CSc2nc3ccccc3n3c(C)nnc23)c(C)c1 | 10.14% | 1.31% | -7.76% |
| O=C(Cn1nc2c(SC3CCCCC3)nccn2c1=O)Nc1cccc(Cl)c1 | -2.02% | 27.21% | -17.97% |
| COc1ccc(Cl)cc1NC(=O)CSc1nc2ccccc2n2c(C(C)C)nnc12 | -0.34% | 58.61% | -12.46% |

| Structure (SMILES) | Inhibition (Klebsiella pneumoniae) | Inhibition (Candida albicans) | Inhibition (Cryptococcus neoformans) |
| --- | --- | --- | --- |
| CCOc1ccc(NC(=O)CSc2nnc3c(=O)n(-c4ccc(OCC)cc4)ccn23)cc1 | 13.96% | 2.39% | -11.05% |
| Cc1ccc(Sc2nccn3c(=O)n(CC(=O)Nc4ccc(F)c(Cl)c4)nc23)c(C)c1 | -6.57% | 10.6% | -11.17% |
| COc1cccc(-n2ccn3c(SCC(=O)N4CCN(c5ccccc5F)CC4)nnc3c2=O)c1 | 17.26% | 0.16% | -10.18% |
| COc1ccc(N2CCN(C(=O)Cn3nc4ccc(-c5ccc(Cl)cc5)nn4c3=O)CC2)cc1 | -0.61% | 7.77% | -9.26% |
| Cc1cccc(NC(=O)Cn2nc3c(Sc4ccccc4)nccn3c2=O)c1 | -4.33% | 0.01% | -4.87% |
| COc1cccc(Oc2nccn3c(=O)n(CC(=O)NCc4ccccc4Cl)nc23)c1 | 18.21% | -2.46% | -9.66% |
| CCOC(=O)N1CCN(C(=O)CCc2nnc3c4cc(-c5ccc(F)cc5)nn4ccn23)CC1 | 12.38% | 2.97% | -14.63% |
| Cc1cc(C)cc(NC(=O)Cn2nc3c(Sc4cccc(C)c4)nc4ccccc4n3c2=O)c1 | 5.29% | 1.16% | -15.02% |
| COc1ccc(NC(=O)c2ccc3nn(CC(=O)Nc4cc(Cl)ccc4OC)c(=O)n3c2)cc1 | 1.5% | 2.28% | -8.79% |
| Cc1cccc(NC(=O)c2ccc3nn(CC(=O)N4CCc5ccccc5C4)c(=O)n3c2)c1 | -2% | 12.37% | -12.59% |
| CCc1nnc2c(=O)n(CC(=O)Nc3cccc(C#N)c3)c3ccccc3n12 | 9.63% | 5.47% | -28.04% |
| Cc1ccc(NC(=O)Cn2nc3ccc(SC(C)C)nn3c2=O)cc1F | 6.4% | 5.51% | -6.87% |
| COc1ccc(-c2cc3c4nnc(SCC(=O)Nc5cc(F)ccc5C)n4ccn3n2)cc1 | -19.37% | 1.81% | -16.34% |
| O=C(Cn1nc2c(N3CCOCC3)nccn2c1=O)Nc1ccc(Br)cc1F | 9.99% | 1.73% | -5.04% |
| COc1cc(OC)c(NC(=O)Cn2nc3ccc(-c4ccc(C)c(C)c4)nn3c2=O)cc1Cl | 7.84% | 1.07% | -20.51% |
| COc1cccc(-n2ccn3c(SCC(=O)NCc4ccc(Cl)cc4)nnc3c2=O)c1 | 6.58% | 0.82% | -6.96% |
| Cc1ccc(C)c(CN(c2ccc(F)c(F)c2)S(=O)(=O)c2cccn3cnnc23)c1 | -0.76% | 1.83% | -7.27% |
| Cc1cc2nn(CC(=O)Nc3cccc(C)c3C)c(=O)n2c(Nc2ccc(F)c(C)c2)n1 | 8.99% | 3.16% | -7.96% |
| Cc1ccc(C)c(Cn2nc3n(CC(C)C)c(=O)c4sccc4n3c2=O)c1 | 7.9% | -1.65% | -8.63% |
| COc1cccc(Cn2nc3c(=O)n(-c4cccc(Cl)c4C)ccn3c2=O)c1 | -11.12% | 6.64% | -14.85% |

| Structure (SMILES) | Inhibition (Klebsiella pneumoniae) | Inhibition (Candida albicans) | Inhibition (Cryptococcus neoformans) |
| --- | --- | --- | --- |
| COc1cccc(NC(=O)Cn2nc3c(Oc4cccc(OC)c4)nccn3c2=O)c1 | 3.74% | 3.44% | -0.95% |
| Cc1cc2nn(CC(=O)Nc3cc(F)cc(F)c3)c(=O)n2c(Nc2ccc(F)c(C)c2)n1 | 18.09% | 3.34% | -11.58% |
| COc1ccccc1NC(=O)Cn1c(=O)c2nnc(C(C)C)n2c2ccccc21 | 6.56% | -0.06% | -9.5% |
| Cc1cc(C)cc(Nc2nc(C)cc3nn(CC(=O)NC4CCCC4)c(=O)n23)c1 | 17.93% | 3.67% | -8.76% |
| Cc1cccc(Oc2nccn3c(=O)n(CC(=O)N4CCN(c5ccc(F)cc5)CC4)nc23)c1C | 7.83% | -1.43% | -7.63% |
| CCOc1ccc(-n2ccn3c(SCC#N)nnc3c2=O)cc1 | 5.38% | 1.02% | -3.42% |
| CSc1ccc(CNC(=O)Cn2nc3c(Oc4cccc(C)c4C)nccn3c2=O)cc1 | 12.69% | 0.27% | -6.54% |
| Cc1ccccc1Nc1cc(C)n2c(=O)n(CCc3ccccc3)nc2n1 | 8.17% | 2.84% | -4.15% |
| O=c1c2nnc(-c3ccc([N+](=O)[O-])cc3)n2ccn1-c1ccc(F)c(F)c1 | 12.52% | 2.2% | -9.46% |
| CCOc1ccc(NC(=O)Cn2nc3c4cc(-c5ccc(Cl)cc5)nn4ccn3c2=O)cc1 | 10.46% | 5.03% | -14.66% |
| CCCc1nnc2c(=O)n(CC(=O)Nc3ccc(Br)cc3)c3ccccc3n12 | 14.09% | 0.11% | -25.88% |
| Cc1cccc(NC(=O)Cn2nc3nc(N4CCCCCC4)ccn3c2=O)c1C | 16.3% | 1.23% | -8.73% |
| Cc1ccc(-c2cc3c4nn(CC(=O)Nc5cc(F)ccc5C)c(=O)n4ccn3n2)cc1C | 2.94% | -1.13% | -10.17% |
| O=C(CSc1nnc2c(=O)n(-c3ccccc3)ccn12)Nc1ccc2c(c1)OCCO2 | 7.64% | 0.98% | -23.79% |
| COc1cccc(-n2ccn3c(SCC(=O)Nc4ccc(OC)c(OC)c4)nnc3c2=O)c1 | 16.13% | 5.16% | -5.69% |
| COc1cccc(CNC(=O)CSc2nnc3c(=O)n(-c4ccccc4)ccn23)c1OC | 8.24% | -1.2% | -16.17% |
| O=c1c2nn(Cc3c(F)cccc3Cl)c(=O)n2ccn1-c1ccccc1 | 15.43% | 1.25% | -4.81% |
| Cc1ccc(-c2cc3c4nn(CC(=O)Nc5c(C)cccc5C)c(=O)n4ccn3n2)cc1 | 9.73% | -0.52% | -14.67% |
| O=C(NCc1ccccc1)c1ccc2nn(CC(=O)N3CCN(c4ccccc4)CC3)c(=O)n2c1 | 13.57% | 3.02% | -23.82% |
| COc1ccc(NC(=O)Cn2nc3nc(N4CCCCCC4)ccn3c2=O)cc1Cl | 8.5% | 2.73% | -7.14% |
